The results in this text go back to PubChem BioAssay (NCI).

The panel holds about 83,000 compounds, 20% with a hit somewhere; the sample as a whole holds those more often.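 Negative percent growth values reflect cell death: -40 means 40% of the cells present at the start died, and -100 means all died.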 A number with no mark means an inactive call. Calls of active or inactive are those of the source. Rule for the calls: active = growth percent below 10; inactive = the rest.

Among the test systems are HCT-15 colon; HT29 colon; SNB-75 CNS; SNB-19 CNS; U251 CNS; PC-3 prostate; SK-MEL-5 melanoma; UACC-62 melanoma; LOX IMVI melanoma; SK-MEL-28 melanoma; SK-MEL-2 melanoma; EKVX NSCLC; SN12C renal; UO-31 renal; TK-10 renal; ACHN renal; CAKI-1 renal; A498 renal; CCRF-CEM leukemia; MOLT-4 leukemia.
What all share (experiment): NCI-60 one-dose screen, 48 h (100 = growth as untreated, 0 = no growth, -100 = all killed)
What all share (conditions): 10 µM

Turning to `COc1cc(/C=C/C(=O)c2ccc(F)cc2)ccc1Oc1nc(Nc2ccc(F)cc2)nc(N(C)C)n1`, the growth is 37.2% in the assay on HCT-15 colon; 60.4% in the assay on HT29 colon; 72.5% with SNB-75 CNS; 68.6% in the assay with SNB-19 CNS; 9.68% (active) in the assay on U251 CNS; 63.9% in the assay on PC-3 prostate. Also, the growth with SK-MEL-5 melanoma is 40%; with UACC-62 melanoma, 51%; in the assay with LOX IMVI melanoma, -56.3% (active); with SK-MEL-28 melanoma it was 62%; in the assay on SK-MEL-2 melanoma, 61%; with EKVX NSCLC it was 50.1%. In addition, the growth is 60.1% in the assay with SN12C renal; 47.1% in the assay with UO-31 renal; 99.4% in the assay with TK-10 renal; 50.9% with ACHN renal; 58% in the assay on CAKI-1 renal; 86.5% with A498 renal. The growth with CCRF-CEM leukemia was 15.2%; in the assay on MOLT-4 leukemia, 1.46% (active).

For `CN1C(=O)N(C)C2SC(N/N=C/C=C/c3ccccc3)=NC21` (stereo not given), the growth in the assay on HCT-15 colon was 37.2%; in the assay with HT29 colon, 73.2%; in the assay with SNB-75 CNS, 89.7%; in the assay with SNB-19 CNS, 72.5%; in the assay on U251 CNS it was 79.2%; with PC-3 prostate it was 75.5%. For the same compound, the growth is 57.9% with SK-MEL-5 melanoma; 41.7% with UACC-62 melanoma; 68.1% in the assay on LOX IMVI melanoma; 69.5% in the assay on SK-MEL-28 melanoma; 81.9% with SK-MEL-2 melanoma; 86.6% with EKVX NSCLC. In addition, the growth in the assay on SN12C renal is 85.6%; in the assay with UO-31 renal, 58.4%; in the assay on TK-10 renal it was 99.6%; in the assay with ACHN renal it was 92.7%; with CAKI-1 renal it was 83.6%; in the assay with A498 renal, 81.5%. Further, the growth is 47.5% with CCRF-CEM leukemia and 46.7% in the assay with MOLT-4 leukemia.

As to `COc1ccc(-c2nc(Nc3ccccc3S(N)(=O)=O)c3ccccc3n2)cc1`, the growth with HCT-15 colon is 28.1%; in the assay with HT29 colon, 8.94% (active); in the assay on SNB-75 CNS it was 109%; in the assay with SNB-19 CNS it was 57.7%; in the assay with U251 CNS, 3.82% (active); with PC-3 prostate, 55.6%. Further, the growth is 61.3% in the assay with SK-MEL-5 melanoma; 56.5% with UACC-62 melanoma; -79.9% (active) with LOX IMVI melanoma; 76.7% in the assay with SK-MEL-28 melanoma; 110% with SK-MEL-2 melanoma; 65% in the assay on EKVX NSCLC. In addition, the growth in the assay on SN12C renal is 26.3%; in the assay with UO-31 renal, 29.2%; in the assay with TK-10 renal, 67.4%; in the assay with ACHN renal, 15.3%; in the assay with CAKI-1 renal, 7.47% (active); in the assay on A498 renal, 92%. Further, the growth was 64.1% in the assay with CCRF-CEM leukemia and 21.1% in the assay with MOLT-4 leukemia.

As to `CCCCSc1nc(Nc2ccc(/C(C)=N/NC(N)=S)cc2)c(C#N)c(-c2ccccc2)n1`, the growth in the assay with HCT-15 colon was 38.4%; with HT29 colon, 61.2%; in the assay on SNB-75 CNS, 96.8%; in the assay with SNB-19 CNS it was 50%; with U251 CNS, 18.8%; in the assay on PC-3 prostate it was 28.9%. In addition, the growth in the assay with SK-MEL-5 melanoma is 54.9%; in the assay on UACC-62 melanoma, 64.5%; in the assay with LOX IMVI melanoma, 5.73% (active); with SK-MEL-28 melanoma, 66.3%; in the assay with SK-MEL-2 melanoma, 90.4%; in the assay on EKVX NSCLC, 62.5%. Moreover, the growth is 19.8% in the assay with SN12C renal; 11.8% in the assay on UO-31 renal; 48.8% with TK-10 renal; 14.3% in the assay on ACHN renal; 33.5% with CAKI-1 renal; 42.1% in the assay on A498 renal. In addition, the growth in the assay with CCRF-CEM leukemia was 49.2%; in the assay on MOLT-4 leukemia, 47.3%.

As for `O/N=C(\CSc1nnc(-c2c[nH]c3ccccc23)n1-c1ccccc1)c1ccc(Cl)cc1`, the growth with HCT-15 colon was -48.1% (active); in the assay on HT29 colon, 4.47% (active); with SNB-75 CNS it was 48%; in the assay on SNB-19 CNS, 17.4%; in the assay on U251 CNS, 30.5%; in the assay with PC-3 prostate, -38% (active). In addition, the growth in the assay on SK-MEL-5 melanoma was 21.2%; in the assay with UACC-62 melanoma it was -43.2% (active); with LOX IMVI melanoma it was -89.3% (active); in the assay with SK-MEL-28 melanoma, 21.2%; in the assay on SK-MEL-2 melanoma it was 20.1%; with EKVX NSCLC, 2.05% (active). The growth is -16.2% (active) with SN12C renal; 34.4% in the assay with UO-31 renal; -23.2% (active) in the assay on TK-10 renal; 3.34% (active) in the assay with ACHN renal; -10.7% (active) in the assay on CAKI-1 renal; 83.7% in the assay with A498 renal. Besides, the growth in the assay on CCRF-CEM leukemia is -5.19% (active); in the assay on MOLT-4 leukemia, -7.37% (active).

Regarding `O=C1NC(=NC23CC4CC(CC(C4)C2)C3)N/C1=C\c1ccc2ncccc2n1`, the growth is -16.2% (active) with HCT-15 colon; -17.4% (active) with HT29 colon; -70.7% (active) in the assay with SNB-75 CNS; -7.61% (active) with SNB-19 CNS; 5.17% (active) with U251 CNS; -0.602% (active) in the assay with PC-3 prostate. In addition, the growth in the assay with SK-MEL-5 melanoma is -68.3% (active); in the assay with UACC-62 melanoma, -64.4% (active); in the assay with LOX IMVI melanoma it was -42.6% (active); with SK-MEL-28 melanoma, -30.2% (active); in the assay on SK-MEL-2 melanoma it was -94.8% (active); with EKVX NSCLC, -22% (active). Also, the growth is 1.63% (active) in the assay on SN12C renal; -15.8% (active) in the assay on UO-31 renal; 9.19% (active) in the assay on TK-10 renal; -13% (active) in the assay on ACHN renal; -13.4% (active) with CAKI-1 renal; -28.3% (active) in the assay on A498 renal. Also, the growth in the assay with CCRF-CEM leukemia is -9.82% (active); in the assay with MOLT-4 leukemia it was -10.9% (active).

With `O=c1[nH]c2ccc(Cl)cc2cc1CSc1ccc(Nc2nccc(-c3ccc4ccccc4c3)n2)cc1`, the growth is 12.6% with HCT-15 colon; 75.1% in the assay with HT29 colon; 107% in the assay with SNB-75 CNS; 71.8% in the assay with SNB-19 CNS; 45.7% in the assay with U251 CNS; 62.4% in the assay with PC-3 prostate. Further, the growth in the assay with SK-MEL-5 melanoma is 98.4%; in the assay with UACC-62 melanoma it was 106%; in the assay on LOX IMVI melanoma it was 60.4%; in the assay on SK-MEL-28 melanoma, 90.8%; with SK-MEL-2 melanoma it was 97.2%; in the assay on EKVX NSCLC it was 83.6%. In addition, the growth with SN12C renal is 62.6%; with UO-31 renal, 96.2%; in the assay on TK-10 renal, 79.8%; in the assay on ACHN renal, 100%; with CAKI-1 renal, 97.1%; in the assay with A498 renal, 119%. Besides, the growth in the assay on CCRF-CEM leukemia was 80%; in the assay on MOLT-4 leukemia it was 80.5%.

Turning to `O=c1[nH]c2ccccc2cc1CSc1ccc(Nc2nccc(-c3ccc4ccccc4c3)n2)cc1`, the growth is 30.6% in the assay with HCT-15 colon; 49.9% in the assay on HT29 colon; 111% in the assay with SNB-75 CNS; 71.2% in the assay with SNB-19 CNS; 20% in the assay on U251 CNS; 1.09% (active) in the assay with PC-3 prostate. The growth with SK-MEL-5 melanoma was 77%; in the assay on UACC-62 melanoma, 95.7%; in the assay with LOX IMVI melanoma, 3.77% (active); with SK-MEL-28 melanoma it was 65.7%; with SK-MEL-2 melanoma it was 96.5%; with EKVX NSCLC, 68.1%. Further, the growth in the assay with SN12C renal is 54.1%; in the assay on UO-31 renal it was 93.7%; in the assay on TK-10 renal it was 78.8%; in the assay with ACHN renal it was 79.5%; with CAKI-1 renal, 72.6%; in the assay on A498 renal it was 82%. The growth in the assay on CCRF-CEM leukemia was 79.9%; with MOLT-4 leukemia, 75.1%.
